# Hits are enriched below; roughly 3% of the tested compounds scored in any of these assays.
# LDHA block – inhibitors of human lactate dehydrogenase A; AID 1347041; purified LDHA, NADH/diaphorase-resazurin fluorescence; stronger effect = lower value; hit rate 0.15% among 480,000; activity change, % (values are at about 110 or 230 µM); in the data active = activity change below about -30%; inconclusive = mostly about -25% to -30%;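 also: plate controls were DMSO wells for no effect and wells without enzyme for full effect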
#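 Resorufin fluorescence (ex540/em590), read at 0 and 20 min after diaphorase/resazurin addition, reports the NADH left after a 5 min room-temperature reaction of 2 nM human LDH5 with 0.06 mM NADH and 0.2 mM pyruvate.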
# hERG WT inh – KCNH2 (human, wildtype) channel inhibition; Q12809; U2OS, BacMam KCNH2, thallium flux FluxOr; stronger effect = lower value; activity change, % at 1.84 µM; hit rate 0.37% among 340,000;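 active = maximum activity change below -70%; inconclusive = maximum activity change between -70% and -50%; inactive = maximum activity change above -50%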; also: % is scaled to controls: 0 for no effect and ±100 for the full control effect
#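 U2OS cells transduced with wild-type KCNH2 virus are loaded with FluxOr dye for 45 min, and thallium flux is measured in kinetic reads before and after stimulation buffer. Rate constants are normalized to DMSO controls.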
# ClpP mod – qHTS Assay for Activators of ClpP. ATP-dependent Clp protease proteolytic subunit (Bacillus subtilis (strain 168)), P80244. purified B. subtilis ClpP, FRET peptide cleavage, 20 min. Potency, µM (titrated, usually from 57.5 µM), for the others: at the highest dose activity change, negative = active. hit rate 1.9% among 340,000; active = well fitted falling curve with a large enough effect; inconclusive = small, poorly fitted or top-dose-only effect; inactive = no such curve, though single readings can be large or run the other way; also: potency is read from the fitted curve at half-maximal effect; the source files actives as falling curves though it sought activators and does not explain the sign; nearly all actives have a fitted effect of over 65% in size
#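 ClpP 10 microg/mL final, pH 8 Tris/KCl buffer with BSA, glycerol, Tween-20; compound pinned in; FRET-FV substrate; RT 20 min; Ex320/Em430; ΔFRET vs ADEP 5.8 microM, DMSO, no enzyme.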
# Chronic BCR inh – inhibitors of chronic active B-cell receptor signaling; Potency, µM (highest dose often 46.1 µM), inactives show at the top dose activity change, negative = inhibition, most hits filed as inhibitors; ABC-DLBCL IkBa-CBG/CBR reporter, luminescence ratio, 4 h; hit rate 0.05% among 340,000; active = well fitted inhibition curve with a large enough effect in the signal ratio, with a control signal flat, not every such curve was filed as active; inconclusive = small, poorly fitted or top-dose-only effect, or effect the other way, or a change in a side signal; the % refers to the signal ratio;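 also: potency is read from the fitted curve at half-maximal effect; plate controls were basal doxycycline-induced cells for no effect and cells given 10 µM MG132 for full effect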
#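 TMD8 human ABC-DLBCL cells with doxycycline-inducible IκBα–green luciferase fusion and unfused red luciferase, in 0.5% FBS medium; compounds up to 46 uM, 4 h at 37C. Green/red luminescence ratio, filter-overlap corrected, fitted to concentration-response curves.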
# KCNH2 3.1 inh – blocks the human KCNH2 3.1 channel isoform; U2OS KCNH2 3.1, thallium flux FluxOr; stronger effect = lower value; activity change, % (tested at about 1.8 µM); hit rate 0.95% among 340,000;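 active = maximum activity change below -70%; inconclusive = maximum activity change from -70% to -50%; inactive = maximum activity change above -50%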;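 also: thallium influx rate constant from kinetic fluorescence after stimulation buffer; % is scaled to controls: 0 for no effect and ±100 for the full control effect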
#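 We transduce U2OS cells with the mutant 3.1 virus, culture them overnight, load FluxOr with Red40 quencher for 45 min, then add stimulation buffer and read kinetically for 2 min to derive a normalized rate constant.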
# ALOX12 inh – inhibitors of human 12S-lipoxygenase ALOX12 | P18054 | purified 12hLO, xylenol orange hydroperoxide absorbance | Potency, µM (series often up to 108 µM), for inactives: top-dose activity change, negative = inhibition, hits mostly inhibitors | hit rate 1.1% among 580,000 | AID 1671190; active = well fitted inhibition curve with a large enough effect; inconclusive = small, poorly fitted or top-dose-only effect, or another doubt; inactive = no such curve, though single readings can be large or run the other way; also: potency is read from the fitted curve at half-maximal effect; % is scaled to controls: 0 for no effect and ±100 for the full control effect
#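 Purified human 12hLO (150 nM final) in 25 mM Hepes, 0.01% Triton X-100, pH 7.0 was preincubated 15 min at room temperature with compound. Then 40 uM arachidonic acid was added, 30 min. Hydroperoxide was read by Fe-XO absorbance ratio 573/405 nm.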
# * marks the source's active call; other numbers are inactive results; ? = inconclusive; . = no result given; [ ] = dose if it differs, or a comment.
SMILES,LDHA block,hERG WT inh,ClpP mod,Chronic BCR inh,KCNH2 3.1 inh,ALOX12 inh
COC(=O)CN1C(=O)S/C(=C/c2ccc(N3CCCCC3)o2)C1=O,51,1,5%,3%,-8,45µM*
CSc1ccc(/C=N/N2CCN(Cc3ccc(Cl)cc3)CC2)cc1,-3,-19,-2%,-3%,1,-10%
COc1ccccc1Oc1c(C)oc2cc(OCC(=O)Nc3ccccc3F)ccc2c1=O,-15,.,.,.,.,8%
CCOc1ccc(NC(=O)c2nnn3cc(C)[nH]c(=O)c23)cc1,.,.,.,.,.,-2%
COc1ccc(-c2nnc(-c3ccc(N(C)C)cc3)o2)cc1,-2,1,?,.,4,-16%
Cc1ccc2c(c1)C1CC(c3ccccc3Cl)=NN1C1(CCN(C)CC1)O2 (centres undefined),0,.,.,.,.,-2%
S=C(NCCc1ccccn1)NC1CCCCC1,-2,5,-3%,-9%,18,21%
CC(C)CNC(=O)CCc1cccnc1,6,.,.,.,.,-6%
O=C(O)c1ccc(NC2=CC(c3ccccc3)N(c3ccc(C(=O)O)cc3)C2=O)cc1 (centres undefined),0,.,.,.,.,?
CCOC(=O)C1=C(C)NC(=O)NC1c1ccc(-c2ccc(Cl)cc2)o1 (centres undefined),-9,6,-4%,?,-15,-24%
O=C(Cc1ccccc1)Nc1cccc2ncccc12,40,.,.,.,.,?
O=C(N=C1SC2CS(=O)(=O)CC2N1c1c(Cl)cccc1Cl)C1CC1 (centres undefined),-5,-3,-1%,-8%,16,10%
S=c1[nH]nc(-c2ccccc2)n1/N=C/C=C/c1ccco1,-2,10,1%,8%,5,40µM*
COCc1nc(-c2ccc(OC3CCN(S(=O)(=O)c4ccccc4C)C3)cc2)no1 (centres undefined),.,.,.,.,.,11%
O=C(SCc1c(O)c2ccccc2oc1=O)c1ccccc1,-2,12,0%,.,4,28µM*
CC1=CC(C)(C)Nc2ccc(C)cc21,8,-14,32µM*,0%,-13,?
CC(C)Oc1cccc(C(=O)NC(=S)Nc2ccc3c4c(cccc24)CC3)c1,-4,-13,-2%,-17%,3,18µM*
CCCCNC(=O)c1cn(CC(C)C)c(=O)c2c1c1ccccc1n2C,-5,-3,-1%,0%,-4,0%
CCOC(=O)N1CCN(C(=O)c2cc(-c3ccc(OCC)cc3)nc3ccccc23)CC1,-13,10,28µM*,-10%,-12,-4%
CC(C)c1cccc(-c2csc(C(O)c3ccco3)n2)c1 (centres undefined),-4,.,1%,.,.,14µM*
COc1ccc(C(=O)N/N=C/c2ccccc2OC(=O)c2ccccc2)cc1,0,-2,.,?,2,-6%
CCCCOc1ccc(CNC(=S)N/N=C/c2ccc(OC)c(OC)c2)cc1,-8,0,?,?,4,28µM*
O=c1[nH]c2cc3c(cc2cc1C(c1nnnn1C1CCCCC1)N1CCSCC1)OCCO3 (centres undefined),-1,-9,35µM*,-4%,-5,?
Cc1cc2cc(NC(=O)c3cccc(C)c3C)ccc2[nH]1,-1,.,.,.,.,3%
O=C(c1ccc(S(=O)(=O)N2CCC(c3nc4ccccc4[nH]3)CC2)cc1)N1CCOCC1,4,-8,-1%,3%,2,5.6µM*
SMILES,LDHA block,hERG WT inh,ClpP mod,Chronic BCR inh,KCNH2 3.1 inh,ALOX12 inh
Cc1ccc(-c2csc(-c3ccc(O)cc3)n2)cc1,-20,.,.,.,.,?
CCCCCCCCCCCCCCCC[n+]1ccc(C(N)=O)cc1,?,-6,?,2%,-43,45µM*
O=C(N/N=C/c1ccc(-c2ccc(S(=O)(=O)Nc3ncccn3)cc2)o1)c1cc2ccccc2cc1O,-46*,4,?,?,-4,13µM*
Cc1ccccc1OCC(=O)N1CCC2(CC1)CC(=O)c1ccccc1O2,-8,15,28µM*,-12%,12,-9%
CC(CCc1ccc(O)cc1)NCc1ccc(Br)cc1 (centres undefined),0,4,1%,0%,-88*,13µM*
COc1ccc(CNC(=O)c2cc3c(=O)n(Cc4cccnc4)ccc3nc2C)cc1,-9,.,25µM*,.,.,-18%
COc1ccc(CNCC(O)(c2ccccc2)c2ccc(F)cc2)cc1 (centres undefined),-5,11,.,?,-75*,0%
Fc1ccccc1-c1nc2ccccc2[nH]1,-14,.,3%,?,-6,-5%
O=c1[nH]c2cc3c(cc2cc1C(c1nnnn1CC1CCCO1)N1CCCC1)OCO3 (centres undefined),4,-9,32µM*,?,-1,-24%
CC(C)(C)c1cc(N/C=C/C(=O)C(F)(F)F)cc(C(C)(C)C)c1,-1,.,.,.,.,-27%
Cc1cc2oc(=O)cc(CSc3nncn3C(C)C)c2cc1C(C)C,3,.,.,.,.,-22%
COC(C[C@@H](O)C[C@@H](O)[C@@H](C)OCc1ccccc1)OC,-12,5,1%,.,-222*,-5%
Cn1c(N2CCOCC2)nc(-c2ccccc2)c1-c1ccccc1,3,2,11µM*,1%,0,2%
COc1cc(OC)c(N(C)S(=O)(=O)c2cccc(C(=O)NCc3cccs3)c2)cc1Cl,-4,6,-1%,.,4,10µM*
CC(C)=CC(=O)Nc1ccccc1Br,-15,-15,1.3µM*,-7%,14,10%
Cc1ccc(C2CC2C(=O)NNC(=S)Nc2ccc(Cl)cc2)cc1 (centres undefined),0,-3,-2%,15%,-14,45µM*
Cn1ccc2c(N3CCCC3)cc3c(c21)C1CCC3C1 (centres undefined),16,.,-5%,.,.,45µM*
Cc1cccc(N2C(=O)N(c3ccccc3C)C3CS(=O)(=O)CC32)c1 (centres undefined),4,-6,28µM*,.,-1,-22%
COc1ccc(Cl)cc1C(=O)Nc1ccc(-n2cnnn2)cc1,-14,.,.,.,.,46%
COc1ncc2nc(-c3cn(C)c4ccccc34)c(=O)n(Cc3ccc(F)cc3)c2n1,.,.,.,.,.,0%

# Assay outcomes as filed in PubChem BioAssay.
